According to the supplement of paper PMC11001985:
A number with no mark means an inactive call.

Compound: C#CCNC(=O)CCSSCCC(=O)NCCc1ccc(C=O)c(C=O)c1
Assay: lysine labeling ratio R10:1 (500 µM / 50 µM probe), SILAC-ABPP in living cells; higher = lower intrinsic lysine reactivity toward the probe, active = 2 or less
Conditions: HeLa; probe concentrations 500 vs 50 µM
Procedure, shortened: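 Measurements came from LC-MS/MS on a TIMS-TOF Pro of mixed SILAC light and heavy HeLa lysates after click to biotin-azide, trypsin digestion, neutravidin capture, DTT release and alkylation. Before lysis, the living cells sat in PBS at room temperature with 50 µM or 500 µM of an alkyne-tagged, disulfide-linked lysine probe, and labels were swapped forward and reverse. R per lysine is the median across both swap directions of the filtered median high-probe/low-probe MS1 peptide ratio. The cap is 20.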

Sequence of UniProt Q6YHK3 (Q6YHK3 whole entry): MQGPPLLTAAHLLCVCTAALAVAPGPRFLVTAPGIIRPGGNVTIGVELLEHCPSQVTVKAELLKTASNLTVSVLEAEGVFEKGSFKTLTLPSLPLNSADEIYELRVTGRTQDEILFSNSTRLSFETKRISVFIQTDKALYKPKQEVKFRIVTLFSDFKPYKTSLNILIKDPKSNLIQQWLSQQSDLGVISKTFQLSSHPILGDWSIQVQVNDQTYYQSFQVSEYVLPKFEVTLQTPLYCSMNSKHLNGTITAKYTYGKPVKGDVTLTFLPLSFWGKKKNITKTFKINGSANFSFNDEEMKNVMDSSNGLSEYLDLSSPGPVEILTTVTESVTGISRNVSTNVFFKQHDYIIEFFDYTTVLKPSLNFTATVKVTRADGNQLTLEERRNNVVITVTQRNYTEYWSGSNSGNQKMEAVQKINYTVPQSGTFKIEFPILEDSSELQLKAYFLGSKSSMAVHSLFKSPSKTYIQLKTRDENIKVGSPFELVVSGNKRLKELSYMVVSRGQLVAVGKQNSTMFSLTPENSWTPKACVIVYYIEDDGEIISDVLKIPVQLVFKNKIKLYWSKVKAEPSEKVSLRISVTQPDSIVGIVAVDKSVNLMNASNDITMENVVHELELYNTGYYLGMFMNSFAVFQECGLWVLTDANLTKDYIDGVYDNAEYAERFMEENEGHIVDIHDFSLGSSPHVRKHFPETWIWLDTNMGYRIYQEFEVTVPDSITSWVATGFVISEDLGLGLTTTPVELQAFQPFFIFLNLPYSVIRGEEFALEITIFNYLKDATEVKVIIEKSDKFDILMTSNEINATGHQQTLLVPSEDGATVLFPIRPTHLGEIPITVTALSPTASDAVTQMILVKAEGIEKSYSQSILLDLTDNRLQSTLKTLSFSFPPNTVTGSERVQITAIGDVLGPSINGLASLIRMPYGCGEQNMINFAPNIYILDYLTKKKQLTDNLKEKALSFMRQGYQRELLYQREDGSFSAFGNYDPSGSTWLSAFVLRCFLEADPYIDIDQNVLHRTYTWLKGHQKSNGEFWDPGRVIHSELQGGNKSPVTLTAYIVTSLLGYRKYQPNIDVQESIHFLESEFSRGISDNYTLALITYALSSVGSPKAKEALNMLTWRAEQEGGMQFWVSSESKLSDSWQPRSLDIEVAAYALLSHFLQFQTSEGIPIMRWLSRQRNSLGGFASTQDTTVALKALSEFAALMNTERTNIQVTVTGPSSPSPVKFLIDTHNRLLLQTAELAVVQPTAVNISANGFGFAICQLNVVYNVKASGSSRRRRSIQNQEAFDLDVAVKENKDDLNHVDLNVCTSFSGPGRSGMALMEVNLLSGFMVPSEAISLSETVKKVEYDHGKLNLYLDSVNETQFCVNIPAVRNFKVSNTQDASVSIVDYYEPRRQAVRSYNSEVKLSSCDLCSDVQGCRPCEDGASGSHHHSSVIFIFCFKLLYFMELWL
Sequence of UniProt P05787 (P05787 whole entry): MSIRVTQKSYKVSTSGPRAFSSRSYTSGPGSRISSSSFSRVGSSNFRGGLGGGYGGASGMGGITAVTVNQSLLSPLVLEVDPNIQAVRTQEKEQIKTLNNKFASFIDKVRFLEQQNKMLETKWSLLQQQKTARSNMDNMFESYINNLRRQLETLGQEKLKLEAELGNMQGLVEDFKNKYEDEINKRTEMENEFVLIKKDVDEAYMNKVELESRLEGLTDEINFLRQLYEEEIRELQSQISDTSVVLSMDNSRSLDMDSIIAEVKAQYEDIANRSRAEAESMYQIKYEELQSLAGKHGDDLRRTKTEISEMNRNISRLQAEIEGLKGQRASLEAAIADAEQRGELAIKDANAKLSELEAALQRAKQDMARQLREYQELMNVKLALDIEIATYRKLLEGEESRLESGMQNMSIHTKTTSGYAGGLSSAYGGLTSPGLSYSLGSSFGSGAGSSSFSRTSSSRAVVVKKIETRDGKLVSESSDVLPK
Sequence of UniProt P29317 (P29317 whole entry): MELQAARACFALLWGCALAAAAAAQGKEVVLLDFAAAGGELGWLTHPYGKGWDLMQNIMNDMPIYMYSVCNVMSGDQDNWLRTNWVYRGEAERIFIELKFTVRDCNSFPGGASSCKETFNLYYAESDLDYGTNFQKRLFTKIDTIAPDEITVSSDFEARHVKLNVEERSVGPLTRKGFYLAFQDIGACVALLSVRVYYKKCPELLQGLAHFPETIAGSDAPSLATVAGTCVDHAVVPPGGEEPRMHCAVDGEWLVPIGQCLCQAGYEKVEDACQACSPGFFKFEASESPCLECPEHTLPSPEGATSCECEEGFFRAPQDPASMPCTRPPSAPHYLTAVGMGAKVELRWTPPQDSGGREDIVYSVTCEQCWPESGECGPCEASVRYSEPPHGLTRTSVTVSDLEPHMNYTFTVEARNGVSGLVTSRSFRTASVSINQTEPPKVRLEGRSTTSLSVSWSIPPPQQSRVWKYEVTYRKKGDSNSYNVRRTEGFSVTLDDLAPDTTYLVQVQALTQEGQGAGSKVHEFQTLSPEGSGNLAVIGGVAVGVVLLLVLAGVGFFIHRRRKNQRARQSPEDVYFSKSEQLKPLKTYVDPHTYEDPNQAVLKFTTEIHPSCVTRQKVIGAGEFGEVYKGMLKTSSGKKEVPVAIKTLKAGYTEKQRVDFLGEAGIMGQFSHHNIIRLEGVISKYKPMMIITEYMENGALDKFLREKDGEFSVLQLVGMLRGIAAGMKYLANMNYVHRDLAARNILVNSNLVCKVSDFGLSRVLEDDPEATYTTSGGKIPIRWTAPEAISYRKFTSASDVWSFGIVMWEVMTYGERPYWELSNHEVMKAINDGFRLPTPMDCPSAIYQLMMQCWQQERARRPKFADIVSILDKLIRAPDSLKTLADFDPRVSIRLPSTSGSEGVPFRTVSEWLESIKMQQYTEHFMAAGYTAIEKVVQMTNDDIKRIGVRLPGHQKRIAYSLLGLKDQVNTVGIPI
Sequence of UniProt Q9P0L0 (Q9P0L0 whole entry): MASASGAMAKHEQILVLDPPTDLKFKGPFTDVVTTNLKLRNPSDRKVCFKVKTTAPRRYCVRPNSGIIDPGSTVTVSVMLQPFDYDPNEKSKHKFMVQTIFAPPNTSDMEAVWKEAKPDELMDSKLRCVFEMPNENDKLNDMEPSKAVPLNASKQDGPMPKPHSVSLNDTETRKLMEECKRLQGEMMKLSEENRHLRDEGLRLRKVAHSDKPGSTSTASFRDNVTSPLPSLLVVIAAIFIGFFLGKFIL
Sequence of UniProt Q9UHN6 (Q9UHN6 whole entry): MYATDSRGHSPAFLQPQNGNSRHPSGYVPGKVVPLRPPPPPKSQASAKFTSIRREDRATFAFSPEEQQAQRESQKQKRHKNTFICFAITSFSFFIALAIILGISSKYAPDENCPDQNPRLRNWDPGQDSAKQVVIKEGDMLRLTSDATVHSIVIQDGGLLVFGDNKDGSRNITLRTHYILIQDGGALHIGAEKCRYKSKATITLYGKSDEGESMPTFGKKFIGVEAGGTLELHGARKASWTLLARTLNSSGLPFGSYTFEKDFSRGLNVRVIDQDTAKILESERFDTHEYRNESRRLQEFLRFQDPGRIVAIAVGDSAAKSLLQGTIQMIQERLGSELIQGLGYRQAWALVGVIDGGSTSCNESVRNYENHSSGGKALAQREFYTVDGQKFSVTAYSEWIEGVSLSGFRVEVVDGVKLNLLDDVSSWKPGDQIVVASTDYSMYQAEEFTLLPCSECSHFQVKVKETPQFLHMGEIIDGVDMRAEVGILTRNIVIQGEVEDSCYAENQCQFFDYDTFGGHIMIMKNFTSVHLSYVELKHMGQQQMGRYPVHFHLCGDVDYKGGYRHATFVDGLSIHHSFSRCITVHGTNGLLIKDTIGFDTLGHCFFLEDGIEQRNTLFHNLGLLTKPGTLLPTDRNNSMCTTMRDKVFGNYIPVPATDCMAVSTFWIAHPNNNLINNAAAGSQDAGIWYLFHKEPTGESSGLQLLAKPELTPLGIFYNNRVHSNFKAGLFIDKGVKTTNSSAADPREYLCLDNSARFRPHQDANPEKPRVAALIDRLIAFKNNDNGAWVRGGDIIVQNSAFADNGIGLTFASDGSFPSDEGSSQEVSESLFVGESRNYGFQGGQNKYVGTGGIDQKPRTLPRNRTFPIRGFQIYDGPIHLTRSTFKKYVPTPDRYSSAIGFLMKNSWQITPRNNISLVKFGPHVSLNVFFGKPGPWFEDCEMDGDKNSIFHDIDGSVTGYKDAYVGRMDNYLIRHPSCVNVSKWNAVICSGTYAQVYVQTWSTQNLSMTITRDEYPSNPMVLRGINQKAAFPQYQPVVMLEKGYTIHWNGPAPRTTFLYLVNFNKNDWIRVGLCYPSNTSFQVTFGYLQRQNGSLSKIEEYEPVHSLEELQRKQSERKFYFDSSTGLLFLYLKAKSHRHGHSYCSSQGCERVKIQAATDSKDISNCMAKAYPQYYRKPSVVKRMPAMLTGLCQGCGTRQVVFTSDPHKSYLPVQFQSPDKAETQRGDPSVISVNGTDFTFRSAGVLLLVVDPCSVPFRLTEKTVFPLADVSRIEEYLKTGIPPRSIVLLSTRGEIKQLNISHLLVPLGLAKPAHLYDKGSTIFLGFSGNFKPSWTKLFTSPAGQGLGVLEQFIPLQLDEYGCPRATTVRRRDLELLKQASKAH
Sequence of UniProt P08670 (P08670 whole entry): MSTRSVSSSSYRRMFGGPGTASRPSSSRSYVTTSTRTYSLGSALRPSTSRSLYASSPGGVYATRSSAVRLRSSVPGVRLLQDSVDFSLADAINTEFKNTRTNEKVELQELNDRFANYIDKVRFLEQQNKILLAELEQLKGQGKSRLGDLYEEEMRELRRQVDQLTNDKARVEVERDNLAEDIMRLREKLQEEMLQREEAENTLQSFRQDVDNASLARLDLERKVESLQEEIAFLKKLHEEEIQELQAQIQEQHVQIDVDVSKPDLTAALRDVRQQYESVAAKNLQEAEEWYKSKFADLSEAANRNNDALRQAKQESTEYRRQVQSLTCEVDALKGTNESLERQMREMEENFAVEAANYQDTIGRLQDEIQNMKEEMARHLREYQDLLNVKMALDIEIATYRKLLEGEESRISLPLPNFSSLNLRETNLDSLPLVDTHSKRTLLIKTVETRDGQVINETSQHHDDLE

Target | lysine labeling ratio R10:1
UniProt Q15149 (lysine site: K1896) | 5.17
IMPDH2 (lysine site: K422) (UniProt P12268) | 1.55 (active)
ITGAV (lysine site: K535) (UniProt P06756) | 1.58 (active)
APP (lysine site: K521) (UniProt P05067) | 5.65
ITGA6 (lysine site: K144) (UniProt P23229) | 4.01
GPI (lysine site: K89) (UniProt P06744) | 1.12 (active)
EPHA2 (lysine site: K468) (UniProt P29317) | 3.11
HSP90AB1 (lysine site: K624) (UniProt P08238) | 7.02
UniProt P46781 (lysine site: K11) | 4.03
CKAP4 (lysine site: K191) (UniProt Q07065) | 2.86
UniProt Q13765 (lysine site: K82) | 3.23
UniProt P55285 (lysine site: K418) | 1.1 (active)
CD109 (lysine site: K471) (UniProt Q6YHK3) | 2.01
MET (lysine site: K595) (UniProt P08581) | 1.67 (active)
IGSF3 (lysine site: K811) (UniProt O75054) | 3.23
LRPAP1 (lysine site: K340) (UniProt P30533) | 1.47 (active)
MYH9 (lysine site: K910) (UniProt P35579) | 4.64
VIM (lysine site: K168) (UniProt P08670) | 3.85
UniProt Q9NYQ6 (lysine site: K324) | 0.873 (active)
UniProt P55072 (lysine site: K696) | 1.22 (active)

Target | lysine labeling ratio R10:1
FN1 (lysine site: K116) (UniProt P02751) | 5.35
LAMC1 (lysine site: K1354) (UniProt P11047) | 1.67 (active)
CACNA2D1 (lysine site: K649) (UniProt P54289) | 10.1
ATP6V0D1 (lysine site: K77) (UniProt P61421) | 1.33 (active)
UniProt Q9UHN6 (lysine site: K887) | 1.21 (active)
UniProt P05787 (lysine site: K464) | 5.11
ICAM1 (lysine site: K359) (UniProt P05362) | 3.71
HSPB1 (lysine site: K123) (UniProt P04792) | 2.35
UniProt P05787 (lysine site: K8) | 5.03
FLNB (lysine site: K681) (UniProt O75369) | 2.09
TIMM8B (lysine site: K80) (UniProt Q9Y5J9) | 1.18 (active)
CD109 (lysine site: K491) (UniProt Q6YHK3) | 2.99
VAPA (lysine site: K205) (UniProt Q9P0L0) | 7.76
ACTN4 (lysine site: K592) (UniProt O43707) | 6.67
TNFRSF1A (lysine site: K107) (UniProt P19438) | 1.07 (active)
SFN (lysine site: K77) (UniProt P31947) | 3.35
XRCC6 (lysine site: K582) (UniProt P12956) | 1.52 (active)
EPHA2 (lysine site: K162) (UniProt P29317) | 5.99
ECE1 (lysine site: K197) (UniProt P42892) | 2.89
EEF1G (lysine site: K243) (UniProt P26641) | 1.4 (active)
